# Source: PubChem BioAssay (National Center for Advancing Translational Sciences (NCATS))
# FMDV inh: High Throughput Screening for Foot and Mouth Disease Virus Antivirals; Potency, µM (top dose mostly 57.9 µM), inactives show at the top dose activity change, negative = inhibition, hits mostly inhibitors; hit rate 1.2% among 410,000; AID 1159524, 2015; FMDV antiviral cell-based qHTS; calls by dose curve; tested in HEK293T cells; also: read-out not given here; nearly all actives have a fitted effect of over 45% in size
# Sm TGR block: qHTS Assay for the Inhibitors of Schistosoma Mansoni Peroxiredoxins. Schistosoma mansoni thioredoxin glutathione reductase (TGR), Q962Y6. purified TGR, DTNB reduction, TNB absorbance 405 nm. Potency, µM (titrated, usually from 114 µM), for the others: top-dose activity change, negative = inhibition, actives largely listed as inhibitors. hit rate 3% among 360,000. AID 485364, 2010; also: nearly all actives have a fitted effect of over 60% in size
#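 First, TGR (20 nM dispensed) and NADPH were mixed with compound. Second, a 15 min room-temperature incubation followed. Third, further NADPH and then DTNB were added to start the reaction. Finally, TNB absorbance was monitored kinetically.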
# Marburg entry inh: qHTS for inhibitors of binding or entry into cells for Marburg Virus; Marburg virus pseudotyped entry inhibition, cell reporter; Potency, µM (doses to about 37.8 µM), without a hit: at the top dose activity change, negative = inhibition, actives largely listed as inhibitors; hit rate 1.8% among 300,000; AID 540276, 2011; calls by dose curve; tested in HEK293 cells
# Lassa entry inh: qHTS for Inhibitors of binding or entry into cells for Lassa Virus | Lassa virus pseudotype entry inhibition, cell reporter | Potency, µM (doses to about 37.9 µM), without a hit: at the highest dose activity change, negative = inhibition, most hits filed as inhibitors | hit rate 1.2% among 300,000 | AID 540256, 2011; calls by dose curve; tested in HEK293 cells; also: nearly all actives have a fitted effect of over 50% in size
# HCV inh: qHTS Assay for Inhibitors of Hepatitis C Virus (HCV); Huh7.5.1 HCVcc-Cre infection, luciferase reporter, 44 h; Potency, µM (titrated, usually from 41.8 µM), without a hit: at the top dose activity change, negative = inhibition, most hits filed as inhibitors; hit rate 3.4% among 340,000
#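 After 44 h co-culture of compound, cells and HCVcc-Cre (~0.5 moi), substrate is added for 15 min at room temperature and luciferase measured over 15 sec. Cells were seeded at 1,000/well and pre-cultured 4 h.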
# RE007 growth inh: qHTS Assay for Inhibitors of the HIV-1 protein Vpr. S. pombe RE007 Vpr strain, BacTiter-Glo ATP luminescence, 24 h. hit rate 0.21% among 360,000. Potency, µM (titrated, usually from 92.2 µM), inactives show at the highest dose activity change, negative = less growth, actives largely listed as inhibitors; active = well fitted falling curve with a large enough effect; inconclusive = small, poorly fitted or top-dose-only effect; inactive = no such curve, though single readings can be large or run the other way; also: nearly all actives have a fitted effect of over 50% in size
#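 Fission yeast strain RE007, carrying one chromosomally integrated HIV-1 vpr copy, was seeded at OD 0.01 in PMG+AL medium with 23 nL pinned compound. After 24 h at 30 °C and 99% humidity, viability was read by BacTiter-Glo luminescence.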
# The depositor's hits bear a star; ? = inconclusive; · = not tested or not shown; [ ] = remark or other dose. Hits are enriched below; roughly 7.2% of the tested compounds scored in any of these assays. Unless noted, calls follow the shape of the dose curve; as a rule, active = well fitted curve in the direction sought with a large enough effect; inconclusive = small, poorly fitted or top-dose-only effect, or another doubt; inactive = no such curve, though single readings can be large; an effect the other way counts as inactive or inconclusive. % is scaled to controls: 0 for no effect and ±100 for the full control effect; potency is read from the fitted curve at half-maximal effect.
SMILES,FMDV inh,Sm TGR block,Marburg entry inh,Lassa entry inh,HCV inh,RE007 growth inh
CCOc1ccc2nc(NC(=O)c3cc(=O)c4cc(C)cc(C)c4o3)sc2c1,-7.6%,6.2%,-6.0%[46.1 µM],14.6%[46.1 µM],·,·
O=C(/C=C/c1ccco1)Nc1ccccc1C(=O)Nc1cccc(C(=O)O)c1,3.0%,25.1µM*,?,-22.6%,42.2%,-9.1%
CC[C@]12c3[nH]c4cc(CCC(=O)N(C)C)ccc4c3CCN1C(=O)[C@@H](CC(=O)NCc1cccc(C(F)(F)F)c1)C[C@@H]2C(=O)N1CCN(C(=O)c2ccco2)CC1,-11.0%,·,5.2%,·,-4.5%[8.37 µM],2.9%
CC1(C)Cc2c(sc(NC(=O)COc3ccccc3)c2C#N)C(C)(C)N1,-8.6%,-134.6%,0.7%,-9.0%,12.6µM*,8.3%
Cc1nc2ccccc2c(=O)n1NC(=O)COc1ccccc1,-10.4%,19.2%,-2.6%,18.0%,17.9%,14.0%
S=C(Nc1ccc(N2CCOCC2)cc1)Nc1ccc2snnc2c1,11.4%,35.5µM*,·,·,-3.3%,-0.6%
COc1ccc(CCNC(=O)c2ccc3c(c2)N(Cc2ccc(Cl)cc2)CCS3)c(OC)c1,-4.6%,6.0%,?,9.5%[46.1 µM],·,·
COc1ccc(C)cc1NC(=O)c1nnn(-c2c(C)cccc2C)c1C,-23.3%,-9.7%,?,9.7%[46.1 µM],·,·
Cc1ccc(-c2nc(C(=O)NCCCN(C)C)cc3c2[nH]c2ccccc23)cc1,?,-4.3%,·,·,11.2µM*,·
O=C(N/N=C/c1c(O)ccc2ccccc12)C(=O)N1CCCC1,-12.1%,·,·,·,·,-0.3%
CC(C)C(=O)Nc1cccc(COc2ccc(CN(Cc3ccccc3)C(=O)OC(C)(C)C)cc2)c1,11.2µM*,·,·,·,0.501µM*,10.0%
CCOc1ccc(N2CC(O)(c3cccs3)[N+]3=C2CCCC3)cc1 (stereo unspecified),-15.5%,10.3%,5.62µM*,-1.1%,-6.6%,-19.9%
CN(C)CCNc1oc(COc2ccc(Cl)cc2Cl)nc1C#N,16.8%,?,-16.5%,9.5%,-22.5%,-9.3%
COc1ccc(-c2noc(N(C)CC(=O)Nc3cccc(C(F)(F)F)c3)n2)cc1,27.5%,-1.0%,-12.4%,-18.4%,11.2µM*,-19.6%
COc1ccc(C(C)=O)cc1COC(=O)[C@H](Cc1ccccc1)NC(=O)c1ccco1,-5.9%,·,-11.3%,14.5%,0.5%,-4.4%
CCn1cc(CN2Cc3ccccc3OC(c3ccccc3OC)C2)c(C)n1 (stereo unspecified),0.0%,·,·,·,·,·
CC1CCCCN1Cc1c(O)ccc2c(=O)c(-c3ccc(Cl)cc3)c(C(F)(F)F)oc12 (stereo unspecified),0.0%,-1.4%,6.6%[46.1 µM],19.1%[46.1 µM],·,·
Cc1nc2ccccc2c(=O)n1/N=C/c1ccc([N+](=O)[O-])o1,·,14.1µM*,·,·,·,·
Cc1[nH]c2ccccc2c1C(=O)COC(=O)C1CC(O)CN1S(=O)(=O)c1ccc(Cl)cc1 (stereo unspecified),0.0%,-6.3%,-4.3%[46.1 µM],-3.6%,-0.4%,-10.2%
CC[C@]12c3[nH]c4cc(CCC(=O)N(C)C)ccc4c3CCN1C(=O)[C@@H](CC(=O)NCc1cccc(C(F)(F)F)c1)C[C@@H]2C(=O)N1CCN(C(=O)C2CC2)CC1,-14.0%,·,·,·,0.562µM*,-6.1%
COc1ccc(Br)cc1C(=O)Nc1ccc(C(=O)O)cc1,8.6%,0.6%,-0.1%[46.1 µM],5.5%[46.1 µM],?,-17.9%
COc1cc(Cn2c(=O)sc3ccccc32)ccc1OC(C)C,-20.1%,1.6%,0.1%[46.1 µM],3.1%[46.1 µM],·,·
C=CCNC(=S)Nc1ccc2nc(C)c(C)nc2c1,29.5%,39.8µM*,3.5%,27.1%,3.2%,-6.4%
COc1ccc(-c2nc(N/N=C(\C)c3ccc(O)cc3)c3ccccc3n2)cc1,-18.8%,14.2%,·,·,10µM*,0.3%
Cc1cccc(C)c1NC(=O)CCS(=O)(=O)c1ccc(Br)cc1,-16.6%,0.7%,?,-6.7%[46.1 µM],4.6%,-0.1%
SMILES,FMDV inh,Sm TGR block,Marburg entry inh,Lassa entry inh,HCV inh,RE007 growth inh
CCCc1cc(=O)[nH]c(Nc2ccccc2O)n1,6.0%,-31.9%,-7.3%[46.1 µM],?,·,·
CN1C(=O)Cc2cc(S(=O)(=O)CCC(=O)Nc3ccccc3)ccc21,-9.8%,1.4%,·,10.6%[46.1 µM],·,·
CN(C)S(=O)(=O)c1cccc(NC(=O)c2cccc(S(=O)(=O)N3CCCCCC3)c2)c1,?,0.4%,?,?,7.94µM*,5.1%
N#Cc1c(N)n(-c2cccc(Cl)c2)c2nc3ccccc3nc12,-26.0%,-2.6%,8.9%[46.1 µM],-3.4%[46.1 µM],·,·
CCOC(=O)c1ccc(NC(=O)Nc2ccc3snnc3c2)cc1,-3.8%,-6.8%,15.7%[46.1 µM],10.1%[46.1 µM],·,·
N#CC(C#N)=Cc1ccc(O)c(O)c1,0.0%,1.41µM*,11.8%,?,-3.3%,-0.6%[18.4 µM]
COc1ccc(CCNc2oc(Cc3cccc4ccccc34)nc2C#N)cc1OC,28.2µM*,1.1%,?,?,7.94µM*,1.9%
Cc1cc(C(C)(C)C)cc(C)c1CCNC(=O)c1ccc[n+]([O-])c1,-11.3%,-7.3%,0.631µM*,3.16µM*,?,2.4%
CC(NC(=O)c1cc2ccccn2n1)c1ccccc1 (stereo unspecified),0.1%,8.0%,·,-6.7%[46.1 µM],·,·
Cn1c(=O)c2c(SCC(=O)NCc3ccco3)nc(-c3cccc(F)c3)nc2n(C)c1=O,?,-0.4%,·,2.0%[46.1 µM],·,·
CCC(=O)N1c2ccccc2NC2=C(C(=O)CC(c3ccco3)C2)C1c1ccco1 (stereo unspecified),13.8%,?,-5.8%[46.1 µM],-2.6%,21.1%,-13.2%
O=C(CC1(O)C(=O)Nc2cc(Cl)cc(Cl)c21)c1ccncc1 (stereo unspecified),-30.0%,1.4%,?,?,11.2µM*,-16.1%
Cc1sc2ncnc(N3CCC(C(=O)NNC(=O)c4ccc(Cl)cc4)CC3)c2c1C,25.1µM*,8.5%,-27.4%,12.8%,?,-11.9%
CC#CCOC(=O)C1=CCCN(C)C1,-15.3%,·,·,·,·,·
CC(=O)CCS(=O)(=O)c1ccc(Oc2ccc(S(=O)(=O)CCC(C)=O)cc2)cc1,?,10µM*,?,-9.5%,?,-15.6%
CN1C(=O)Cc2cc(S(=O)(=O)CCC(=O)Nc3cccc(C(F)(F)F)c3)ccc21,-7.4%,0.8%,·,13.8%[46.1 µM],·,·
CC1=C(C(=O)Nc2ccc(Cl)cc2)C(c2ccccc2C)n2ncc(C(=O)Nc3ccc(C)cc3)c2N1 (stereo unspecified),-15.5%,14.4%,5.62µM*,?,·,·
CCOC(=O)N1CCC(NC(=O)c2ccc3c(c2)N=C(CC)c2ccccc2S3)CC1,-29.5%,-4.5%,·,·,10µM*,6.6%
O=C(Nc1cccc(NC(=O)c2ccc(-c3cccc(Br)c3)o2)c1)c1ccco1,·,0.0%,?,-27.5%,3.55µM*,-10.7%
CC1CCN(C(=O)Cn2c(=O)n(CCCCCC(=O)NCc3ccccc3Cl)c(=O)c3sccc32)CC1,?,-1.3%,?,?,·,·
COc1cccc(Oc2cn[nH]c2-c2ccc(OC)cc2O)c1,-16.8%,-24.9%,?,?,11.2µM*,-9.1%
CCOC(=O)CN1C(=O)N(c2ccc(C)c(C)c2)S(=O)(=O)c2ccccc21,-13.4%,2.3%,·,-11.8%[46.1 µM],·,·
O=C(c1ccccc1)N1CCN(c2ncnc3sc4c(c23)CCC4)CC1,22.4µM*,-16.3%,?,-18.1%,?,-15.0%
Cc1ccc(C(=O)N2CCN(c3ccc(NC(=S)NC(=O)c4cccs4)cc3)CC2)cc1,-23.5%,9.5%,7.94µM*,?,2.24µM*,45.6%
